High-throughput results as filed in PubChem BioAssay.
Hits are enriched below; roughly 19% of the tested compounds scored in any of these assays.
Pf growth 48h = inhibits P. falciparum growth in the first generation, 48 h. P. falciparum luciferase growth in erythrocytes, 48 h. 310,000 compounds, 5.9% hits. AID 504832. Potency, µM (doses to about 28.7 µM), inactives show at the highest dose activity change, negative = inhibition, most hits filed as inhibitors; note: potency is the fitted concentration of half-maximal effect; % is set by controls: 0 for no effect and ±100 for the full control effect
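Growth was read as firefly luciferase luminescence after a 48 h, 37 C, 5% CO2 exposure of compounds to reporter-bearing P. falciparum cultures (0.1% parasitemia, 2% hematocrit final) in Albumax-supplemented RPMI 1640.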
SARS PLpro yeast-1 = SARS-CoV PLP inhibition in yeast; Potency, µM (titrated, usually from 32.9 µM), without a hit: top-dose activity, positive = growth rescue, usual class: activators; 330,000 compounds, 0.19% hits; S. cerevisiae expressing SARS-CoV PLpro, growth rescue; calls by dose curve; note: potency is the fitted concentration of half-maximal effect; 0% is about no effect; nearly all actives have a fitted effect of over 55% in size
CHX counter = counter-screen hit for Shiga toxin inhibitors, cycloheximide. cell reporter, cycloheximide protein synthesis inhibition counterscreen. max response, %. 300,000 compounds, 12% hits; in the data active = max response mostly above about 13%, no sharp cut-off; inactive = mostly below about 14%; note: read at 38.3 µM for the half of the compounds with a filed dose; 0% is about no effect
Shiga inhibitor = inhibitors of Shiga toxin in Vero cells. Vero cells, Shiga toxin protein synthesis inhibition reporter. 290,000 compounds, 9.2% hits. inhibition, % at 38.7 µM; in the data active = inhibition mostly above about 28%, no sharp cut-off; inactive = mostly below about 43%; note: 0% is about no effect
AMA1-RON2 inh = AMA1-RON2 (P. falciparum) interaction inhibition; AlphaScreen AMA1-biotinylated RON2 peptide binding; Potency, µM (doses to about 58.2 µM), inactives show at the top dose activity change, negative = inhibition, most hits filed as inhibitors; 360,000 compounds, 0.2% hits; AID 720542;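 note: potency is the fitted concentration of half-maximal effect; 0% = vehicle wells and -100% = peptide control; nearly all actives have a fitted effect of over 45% in size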
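AMA1 (3D7) with his tag at 25 nM final met compounds first, then biotinylated RON2 peptide at 25 nM; detection used donor plus acceptor beads, 10 µg/mL apiece, read by AlphaScreen after 30 min at room temperature.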
Pf growth 96h = P. falciparum growth inhibition at 96 hours; Potency, µM (titrated, usually from 28.7 µM), inactives show at the top dose activity change, negative = inhibition, most hits filed as inhibitors; 320,000 compounds, 6.9% hits; P. falciparum luciferase reporter growth, 96 h; note: potency is the fitted concentration of half-maximal effect; % is set by controls: 0 for no effect and ±100 for the full control effect
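Cell-based qHTS: luciferase-tagged P. falciparum in erythrocytes (2% hematocrit, 0.05% parasitemia final) incubated with compounds for 96 hours, 37 C, 5% CO2; luciferase detection reagent then added and luminescence measured.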
SARS PLpro yeast-2 = Rescues yeast growth by inhibiting SARS-CoV PLpro | shares compounds with SARS PLpro yeast-1 | yeast expressing SARS-CoV PLpro, growth phenotype rescue | calls only | 1,000 compounds, 19% hits | AID 652038; call rule not given here
* marks the source's active call; other numbers are inactive results; i = inactive; u = inconclusive; x = no result shown; + = active, no number; [ ] = dose if it differs, or a comment. Unless noted, calls come from the whole dose curve; as a rule, active = well fitted curve in the direction sought with a large enough effect; inconclusive = small, poorly fitted or top-dose-only effect, or another doubt; inactive = no such curve, though single readings can be large; an effect the other way counts as inactive or inconclusive.

SMILES	Pf growth 48h	SARS PLpro yeast-1	CHX counter	Shiga inhibitor	AMA1-RON2 inh	Pf growth 96h	SARS PLpro yeast-2
C#CCNC(=O)C1=C[C@H](C2CCCCC2)C[C@H](OCCCCO)O1	u	-2.3%	-1.6	-1.0	15.7%	u	x
COc1ccc(C(NC(C)=O)c2ccc3cccnc3c2O)c(OC)c1 (stereo not drawn)	1.65µM*	2.24µM*	-4.3	-8.8	-39.1%	3.29µM*	+
Cc1[nH]c(=S)sc1Cc1ccc(Cl)c(Cl)c1	13.1%	u	0.5	-11.5	x	29.6%	+
COC(=O)c1ccc2c(=O)n(CC3CCCO3)c(SCC(=O)NCCc3ccc(S(N)(=O)=O)cc3)nc2c1 (stereo not drawn)	-7.2%	-0.8%	-4.2	10.4	5.9%	u	x
COc1ccc(C2C=C(C34CC5CC(CC(C5)C3)C4)NC(=S)N2)cc1OC (stereo not drawn)	u	14.1µM*	-3.4	-10.5	14.7%	9.28µM*	+
CN1OC2C(=O)N(c3ccccc3)C(=O)C2C1c1ccc(F)cc1 (stereo not drawn)	5.2%	u	3.2	70.8	11.0%	0.3%	i
O=C(O)CSc1c(-c2ccccc2)c2cc(Cl)ccc2[nH]c1=O	9.6%	u	-2.7	-3.9	-6.5%	-10.5%	i
COc1ccc(S(=O)(=O)N(CCc2ccccc2)CC(=O)O)cc1Cl	16.1%	u	-1.3	-21.4	62.8%	x	i
CCCCC(CC)C(=O)O (stereo not drawn)	x	1.5%	x	x	-18.7%	x	x
CCCc1cc(-n2ccnc2)n2c(nc3ccccc32)c1C#N	u	1.7%	-2.3	-7.4	0.1%	u	x
O=C(Nc1cc(Cl)cc(Cl)c1)C(NCCO)c1ccccc1 (stereo not drawn)	31.2%	u	11.4	-25.6	-21.6%	66.5%	i
O=C(Nc1ccc(F)c(F)c1)c1ccccc1-c1ccccc1	4.0%	14.1µM*	-3.5	0.2	9.2%	7.8%	i
NS(=O)(=O)c1cccc(NC(=O)CCSc2ccccc2Cl)c1	78.7%	u	61.2*	68.5*	11.6%	109.9%	i
CCc1nnc(NC(=O)CCn2cnc3ccccc3c2=O)s1	4.1%	0.4%	0.7	-6.6	5.0%	-17.7%	x
NC(=O)C1CCN(C(=O)COCc2cc(-c3ccc4c(c3)OCO4)on2)CC1	38.5%	9.7%	16.8	9.8	3.5%	10.0%	x
COc1ccc2nc(SCC(=O)N3CC(=O)Nc4ccccc43)c(C#N)cc2c1	x	u	-2.2	-7.2	-3.1%	u	i
Cc1cc(C(=O)NNC(=O)NC(C)C)no1	10.2%	1.2%	-3.3	24.4	4.6%	30.9%	x
COc1ccc(C(c2nnnn2C2CCCC2)N2CCC(C)CC2)cc1 (stereo not drawn)	u	-2.7%	11.7	33.2	-8.9%	-7.0%	x
CCC(=O)c1ccc(N2CCN(C(=O)c3cc([N+](=O)[O-])ccc3N3CCN(C)CC3)CC2)c(F)c1	u	u	-0.3	28.6	10.2%	9.28µM*	+
O=C1C(c2ccccc2)=C(N2CC2)c2ccccc21	5.86µM*	u	16.5	40.7	28.2µM*	3.7µM*	i
Oc1ccc(CN2CCCCC2)c2cccnc12	u	-77.2%	-3.2	0.6	-94.8%	-0.9%	x
CCC(=O)N1CCCC1(C)C(=O)Nc1ccc(C)c(C)c1 (stereo not drawn)	x	x	x	x	-2.7%	x	x
CCCCCC(=O)NNC(=S)NC(=O)c1cccc([N+](=O)[O-])c1	-4.9%	11.2µM*	-1.4	0.8	53.4%	u	i
O=C(c1ccc(NC(=S)NCc2ccco2)cc1)N1CCCCC1	-22.4%	u	-4.2	-7.8	2.7%	24.5%	i
Cc1ccc(S(=O)(=O)N2CCC(C(=O)Nc3ccc(S(=O)(=O)N4CCOCC4)cc3)CC2)cc1	x	x	x	x	6.6%[11.6 µM]	x	x
SMILES	Pf growth 48h	SARS PLpro yeast-1	CHX counter	Shiga inhibitor	AMA1-RON2 inh	Pf growth 96h	SARS PLpro yeast-2
O=C(O)COc1ccccc1C(Nc1ccccn1)c1cc(Cl)c2cccnc2c1O (stereo not drawn)	3.1%	5.01µM*	-2.0	-3.5	-9.9%	-5.2%	i
C=CCc1ccc(OCCn2cncn2)c(OC)c1	7.7%	u	-1.8	3.0	-8.5%	0.0%	i
CCc1ccccc1NC(=O)CNC(=O)c1ccc(OCc2cn3ccccc3n2)cc1	x	-3.0%	x	x	-12.3%	x	x
O=c1c2ccccc2ncn1CCCSc1ccccc1	22.2%	u	9.6*	23.6	12.8%	u	i
c1cncc(Nc2nc(-c3ccncc3)cs2)c1	-7.6%	-2.2%	0.6	-5.0	-1.3%	x	x
COc1ccc(N2CCN(C(=O)c3ccc4c(c3)CCN4S(=O)(=O)c3ccccc3)CC2)cc1	1.8%	1.8%	9.9	-2.3	u	2.8%	x
Cc1cc(=O)oc2c3c(cc(OCC(=O)NCc4cccnc4)c12)OC(C)(C)CC3	u	5.2%	0.8	-8.8	-14.7%	u	x
CNc1ccc(Oc2nc([N+](=O)[O-])nn2C)cc1	-3.4%	-1.4%	-1.1	-8.4	1.1%	u	x
COc1cccc(-n2nnc3c(=O)n(CC(=O)OCc4ccccc4)cnc32)c1	13.4%	u	-2.3	11.5	1.7%	0.165µM*	i
O=C(N/N=C/c1ccccc1O)c1cccc(C(F)(F)F)c1	u	u	16.4	47.6*	59.7%	u	i
C/C(CC(=O)Nc1ccc(N(C)C)cc1)=N\NC(=O)Cc1csc(N)n1	u	17.8µM*	19.5*	47.8*	25.3%	44.6%	i
Cc1ccc(NC(=O)CN2CCOCC2)cc1	x	2.3%	9.4	18.1	2.2%	42.4%	x
CC(C)(C)OC(=O)C[C@H]1C/C=C\C[C@H](CC(=O)NCCO)C(=O)N[C@@H](c2ccccc2)COC1=O	x	5.2%	x	x	5.1%	x	x
CCCC(=O)NC(c1ccc2c(c1)OCO2)c1cc(Cl)c2cccnc2c1O (stereo not drawn)	u	2.82µM*	1.6	-4.7	32.9%	-2.2%	i
COc1cc(NC(=O)N[C@H](C(=O)O)C(C)C)cc(OC)c1	8.2%	-4.5%	-3.5	-17.3	-2.3%	u	x
CCN(C[C@H]1N[C@@](C)(C(=O)OC)[C@H]2C(=O)N(Cc3ccccc3)C(=O)[C@@H]12)C(=O)c1ccc(C)cc1	x	-0.6%	x	x	8.0%	x	x
O=C(C=Cc1cccnc1)c1ccccc1	x	x	x	x	7.2%	x	x
O=c1[nH]c(C2C3CC4CC(C3)CC2C4)nc2ccccc12 (stereo not drawn)	-5.7%	2.82µM*	1.0	-1.4	0.0%	u	i
CCSc1nnc(CNC(=O)C23CC4CC(CC(C4)C2)C3)n1Cc1ccccc1	u	17.3%	-3.4	-7.3	-3.3%	u	x
N#Cc1ccc(Cl)cc1NC(=O)COC(=O)c1ccc2c(c1)OCCO2	x	0.9%	8.1	15.2	6.3%	39.7%	x
